Assay [1] concerns the target Sphingosine kinase 1 (Homo sapiens) (UniProt Q9NYA1). To be noted: at 1 µM.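 Note: mean SPHK1 inhibition value reported from the GSK PKIS kinase panel screen.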
The target of assay [2] is T1, Sphingosine kinase 2 (Homo sapiens) (UniProt Q9NRA0).
T1 sequence (whole entry): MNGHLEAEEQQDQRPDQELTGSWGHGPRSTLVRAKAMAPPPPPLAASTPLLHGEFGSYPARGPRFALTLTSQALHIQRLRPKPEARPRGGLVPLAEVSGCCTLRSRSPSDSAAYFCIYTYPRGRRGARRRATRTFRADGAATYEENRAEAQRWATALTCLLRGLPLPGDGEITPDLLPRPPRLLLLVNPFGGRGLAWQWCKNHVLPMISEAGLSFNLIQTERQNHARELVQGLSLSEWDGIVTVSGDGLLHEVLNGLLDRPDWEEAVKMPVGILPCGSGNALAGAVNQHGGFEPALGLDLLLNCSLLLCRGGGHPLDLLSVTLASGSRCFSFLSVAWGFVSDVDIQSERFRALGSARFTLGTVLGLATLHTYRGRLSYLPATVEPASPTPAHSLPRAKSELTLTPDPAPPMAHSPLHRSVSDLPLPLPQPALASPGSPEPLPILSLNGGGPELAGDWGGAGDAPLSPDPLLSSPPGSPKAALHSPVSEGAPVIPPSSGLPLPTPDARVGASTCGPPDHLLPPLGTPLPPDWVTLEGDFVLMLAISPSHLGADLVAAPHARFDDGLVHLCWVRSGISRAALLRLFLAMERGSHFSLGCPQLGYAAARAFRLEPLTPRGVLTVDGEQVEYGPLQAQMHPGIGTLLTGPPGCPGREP
To be noted: at 0.1 µM.

For assay [3], the target named is T1, Sphingosine kinase 2 (Homo sapiens). Conditions: at 1 µM.
Assay [4] addresses Casein kinase II subunit alpha (Homo sapiens) (UniProt P68400). Conditions: at 0.1 µM.
Assay [5] has the same target. To be noted: at 1 µM.
The target in assay [6] is T2, Inhibitor of nuclear factor kappa-B kinase subunit alpha (Homo sapiens) (UniProt O15111).
T2 sequence (whole entry): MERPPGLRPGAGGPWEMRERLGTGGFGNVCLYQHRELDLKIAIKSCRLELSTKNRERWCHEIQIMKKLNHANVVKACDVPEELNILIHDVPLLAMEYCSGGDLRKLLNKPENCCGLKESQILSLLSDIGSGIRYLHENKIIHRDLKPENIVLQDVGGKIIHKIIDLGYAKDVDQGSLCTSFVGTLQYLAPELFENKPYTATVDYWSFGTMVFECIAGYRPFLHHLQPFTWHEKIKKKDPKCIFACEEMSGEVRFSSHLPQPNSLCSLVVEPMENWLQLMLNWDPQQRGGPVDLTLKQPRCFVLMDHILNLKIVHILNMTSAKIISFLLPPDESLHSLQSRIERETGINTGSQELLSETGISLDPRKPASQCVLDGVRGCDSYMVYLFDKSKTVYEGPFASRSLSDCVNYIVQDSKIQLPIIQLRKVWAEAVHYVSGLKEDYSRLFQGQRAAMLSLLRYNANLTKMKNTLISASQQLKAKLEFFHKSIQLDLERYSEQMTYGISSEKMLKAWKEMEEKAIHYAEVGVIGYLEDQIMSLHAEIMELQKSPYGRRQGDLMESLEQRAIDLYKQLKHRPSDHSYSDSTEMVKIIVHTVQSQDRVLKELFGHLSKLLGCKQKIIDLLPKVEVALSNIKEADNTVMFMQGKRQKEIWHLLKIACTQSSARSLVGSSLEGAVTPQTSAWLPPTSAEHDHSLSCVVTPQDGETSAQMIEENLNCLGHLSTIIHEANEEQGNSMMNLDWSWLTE
Conditions: at 0.1 µM.

In assay [7] the target is T2, Inhibitor of nuclear factor kappa-B kinase subunit alpha (Homo sapiens). Conditions: at 1 µM.
Assay [8] addresses T3, Inhibitor of nuclear factor kappa-B kinase subunit beta (Homo sapiens) (UniProt O14920).
T3 sequence (whole entry): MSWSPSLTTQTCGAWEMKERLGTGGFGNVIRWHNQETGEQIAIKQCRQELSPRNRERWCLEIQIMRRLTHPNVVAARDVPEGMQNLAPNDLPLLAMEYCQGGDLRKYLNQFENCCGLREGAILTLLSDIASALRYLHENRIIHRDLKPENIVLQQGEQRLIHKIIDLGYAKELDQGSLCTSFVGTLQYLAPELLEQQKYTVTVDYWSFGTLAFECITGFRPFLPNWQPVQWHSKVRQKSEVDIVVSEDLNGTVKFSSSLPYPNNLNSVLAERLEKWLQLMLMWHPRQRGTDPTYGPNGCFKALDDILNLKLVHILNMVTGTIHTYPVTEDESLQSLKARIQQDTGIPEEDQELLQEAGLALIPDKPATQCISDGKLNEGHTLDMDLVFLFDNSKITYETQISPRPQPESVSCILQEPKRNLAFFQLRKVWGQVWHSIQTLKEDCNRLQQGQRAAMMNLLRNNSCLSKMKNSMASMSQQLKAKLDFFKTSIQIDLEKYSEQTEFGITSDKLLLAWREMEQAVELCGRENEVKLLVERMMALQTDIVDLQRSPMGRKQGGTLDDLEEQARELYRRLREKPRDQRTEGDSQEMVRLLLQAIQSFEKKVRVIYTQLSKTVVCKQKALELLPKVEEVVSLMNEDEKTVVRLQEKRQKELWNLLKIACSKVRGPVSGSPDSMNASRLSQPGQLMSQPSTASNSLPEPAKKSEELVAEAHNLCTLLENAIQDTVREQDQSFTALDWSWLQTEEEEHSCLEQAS
Conditions: at 0.1 µM.

Assay [9] addresses T3, Inhibitor of nuclear factor kappa-B kinase subunit beta (Homo sapiens). To be noted: at 1 µM.
The target of assay [10] is T4, Inhibitor of nuclear factor kappa-B kinase subunit epsilon (Homo sapiens) (UniProt Q14164).
T4 sequence (whole entry): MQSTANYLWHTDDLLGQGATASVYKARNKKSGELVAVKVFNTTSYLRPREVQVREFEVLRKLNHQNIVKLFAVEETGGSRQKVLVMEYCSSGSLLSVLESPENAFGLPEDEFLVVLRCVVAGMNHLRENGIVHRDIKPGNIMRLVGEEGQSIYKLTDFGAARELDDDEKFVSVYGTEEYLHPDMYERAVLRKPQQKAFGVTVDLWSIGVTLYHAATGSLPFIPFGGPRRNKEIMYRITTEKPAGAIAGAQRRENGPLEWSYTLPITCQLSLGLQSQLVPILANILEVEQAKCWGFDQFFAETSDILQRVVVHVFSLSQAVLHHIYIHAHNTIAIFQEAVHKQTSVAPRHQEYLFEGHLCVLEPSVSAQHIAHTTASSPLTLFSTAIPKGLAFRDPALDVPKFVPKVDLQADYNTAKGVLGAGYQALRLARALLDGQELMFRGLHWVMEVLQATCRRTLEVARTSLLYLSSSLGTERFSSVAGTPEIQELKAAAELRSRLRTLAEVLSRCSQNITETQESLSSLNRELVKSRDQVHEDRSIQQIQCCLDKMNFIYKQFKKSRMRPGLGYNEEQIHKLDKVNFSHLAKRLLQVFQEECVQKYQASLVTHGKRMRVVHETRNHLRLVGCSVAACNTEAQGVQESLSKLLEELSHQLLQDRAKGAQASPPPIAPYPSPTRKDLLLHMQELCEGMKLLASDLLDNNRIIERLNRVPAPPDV
To be noted: at 0.1 µM.

For assay [11], the target named is T4, Inhibitor of nuclear factor kappa-B kinase subunit epsilon (Homo sapiens). Conditions: at 1 µM.
The target of assay [12] is T5, Serine/threonine-protein kinase Nek1 (Homo sapiens) (UniProt Q96PY6).
T5 sequence (whole entry): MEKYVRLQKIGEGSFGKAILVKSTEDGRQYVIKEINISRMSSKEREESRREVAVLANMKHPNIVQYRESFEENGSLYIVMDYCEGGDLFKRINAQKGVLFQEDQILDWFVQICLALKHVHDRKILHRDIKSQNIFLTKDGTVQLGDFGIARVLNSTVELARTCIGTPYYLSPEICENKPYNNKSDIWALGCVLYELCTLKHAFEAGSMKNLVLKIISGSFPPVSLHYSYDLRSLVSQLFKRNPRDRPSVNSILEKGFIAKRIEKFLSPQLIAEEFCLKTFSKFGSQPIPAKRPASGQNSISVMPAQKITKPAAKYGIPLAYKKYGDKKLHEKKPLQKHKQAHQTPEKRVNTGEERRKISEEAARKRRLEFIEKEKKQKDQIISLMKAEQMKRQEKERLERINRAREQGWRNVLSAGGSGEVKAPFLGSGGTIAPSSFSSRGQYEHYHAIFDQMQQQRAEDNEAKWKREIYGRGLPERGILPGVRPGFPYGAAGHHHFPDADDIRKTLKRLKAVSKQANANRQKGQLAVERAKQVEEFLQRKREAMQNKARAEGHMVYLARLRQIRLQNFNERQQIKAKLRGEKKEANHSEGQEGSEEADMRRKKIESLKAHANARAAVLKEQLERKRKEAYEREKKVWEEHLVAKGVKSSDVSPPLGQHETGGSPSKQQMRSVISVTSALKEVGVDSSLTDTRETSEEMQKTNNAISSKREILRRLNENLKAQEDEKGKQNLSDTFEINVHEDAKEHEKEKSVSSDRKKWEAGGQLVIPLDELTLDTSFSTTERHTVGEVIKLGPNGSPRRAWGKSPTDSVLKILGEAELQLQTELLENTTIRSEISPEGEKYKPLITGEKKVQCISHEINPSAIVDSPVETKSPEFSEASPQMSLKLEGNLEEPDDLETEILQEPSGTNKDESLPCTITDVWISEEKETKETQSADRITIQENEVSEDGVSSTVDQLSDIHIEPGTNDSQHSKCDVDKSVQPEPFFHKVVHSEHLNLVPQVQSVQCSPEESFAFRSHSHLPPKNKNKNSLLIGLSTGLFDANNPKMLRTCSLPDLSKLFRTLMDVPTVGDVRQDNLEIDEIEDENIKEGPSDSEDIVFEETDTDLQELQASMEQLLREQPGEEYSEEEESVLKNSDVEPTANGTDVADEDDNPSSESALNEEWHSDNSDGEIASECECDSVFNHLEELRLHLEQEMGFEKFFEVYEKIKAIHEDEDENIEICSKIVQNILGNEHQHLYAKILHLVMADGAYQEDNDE
To be noted: at 0.1 µM.

The target of assay [13] is T5, Serine/threonine-protein kinase Nek1 (Homo sapiens). To be noted: at 1 µM.
Assay [14] has as its target T6, Serine/threonine-protein kinase Nek2 (Homo sapiens) (UniProt P51955).
T6 sequence (whole entry): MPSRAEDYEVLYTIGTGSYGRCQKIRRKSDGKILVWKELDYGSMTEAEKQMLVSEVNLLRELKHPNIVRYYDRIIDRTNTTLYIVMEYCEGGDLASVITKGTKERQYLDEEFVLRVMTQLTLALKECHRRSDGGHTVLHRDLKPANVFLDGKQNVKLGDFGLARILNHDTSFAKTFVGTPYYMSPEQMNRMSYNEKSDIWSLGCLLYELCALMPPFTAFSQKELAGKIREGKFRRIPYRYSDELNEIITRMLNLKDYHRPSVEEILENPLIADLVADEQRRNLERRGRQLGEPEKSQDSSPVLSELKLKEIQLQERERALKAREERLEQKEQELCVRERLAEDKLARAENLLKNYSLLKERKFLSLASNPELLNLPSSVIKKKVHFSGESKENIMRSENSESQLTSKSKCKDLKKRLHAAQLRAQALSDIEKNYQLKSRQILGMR
Conditions: at 0.1 µM.

The target in assay [15] is T6, Serine/threonine-protein kinase Nek2 (Homo sapiens). Conditions: at 1 µM.
Assay [16] concerns the target Serine/threonine-protein kinase Nek6 (Homo sapiens) (UniProt Q9HC98). To be noted: at 0.1 µM.
Assay [17] has the same target. To be noted: at 1 µM.
Assay [18] concerns the target Serine/threonine-protein kinase Nek7 (Homo sapiens) (UniProt Q8TDX7). To be noted: at 0.1 µM.
Assay [19] has the same target. To be noted: at 1 µM.
The target in assay [20] is T7, Serine/threonine-protein kinase Nek9 (Homo sapiens) (UniProt Q8TD19).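 Note: reported value is the mean percent inhibition of NEK9.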
T7 sequence (whole entry): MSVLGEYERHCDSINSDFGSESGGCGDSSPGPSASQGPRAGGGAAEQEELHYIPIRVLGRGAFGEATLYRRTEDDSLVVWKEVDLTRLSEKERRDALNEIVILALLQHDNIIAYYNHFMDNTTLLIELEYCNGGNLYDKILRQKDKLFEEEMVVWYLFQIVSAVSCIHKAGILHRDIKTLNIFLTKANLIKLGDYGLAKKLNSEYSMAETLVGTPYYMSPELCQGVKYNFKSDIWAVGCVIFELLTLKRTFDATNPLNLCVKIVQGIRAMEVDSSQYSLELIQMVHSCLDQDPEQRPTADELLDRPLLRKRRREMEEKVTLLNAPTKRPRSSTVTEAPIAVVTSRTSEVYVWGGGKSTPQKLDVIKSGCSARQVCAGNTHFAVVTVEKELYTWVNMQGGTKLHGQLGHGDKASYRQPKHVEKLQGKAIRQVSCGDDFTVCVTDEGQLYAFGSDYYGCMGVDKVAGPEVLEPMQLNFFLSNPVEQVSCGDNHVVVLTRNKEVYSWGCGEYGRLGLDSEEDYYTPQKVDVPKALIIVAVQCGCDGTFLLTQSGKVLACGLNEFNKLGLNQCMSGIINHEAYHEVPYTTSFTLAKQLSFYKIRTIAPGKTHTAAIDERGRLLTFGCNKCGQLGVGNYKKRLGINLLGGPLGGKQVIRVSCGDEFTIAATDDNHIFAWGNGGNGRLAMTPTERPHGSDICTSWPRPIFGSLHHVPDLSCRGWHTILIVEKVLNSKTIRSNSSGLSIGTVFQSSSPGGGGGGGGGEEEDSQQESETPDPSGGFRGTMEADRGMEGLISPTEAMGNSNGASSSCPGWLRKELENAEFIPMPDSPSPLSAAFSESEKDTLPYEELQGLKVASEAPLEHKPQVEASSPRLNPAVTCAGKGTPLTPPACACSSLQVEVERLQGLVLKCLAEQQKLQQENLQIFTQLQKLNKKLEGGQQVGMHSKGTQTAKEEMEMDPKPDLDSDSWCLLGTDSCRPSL
To be noted: at 0.1 µM.

Results on one compound are retold here after ChEMBL document CHEMBL1961873, “Compounds: GSK PKIS; Assays: Nanosyn kinase panel” (2012).

For orientation: inhibition means the change of the read-out against control, counted positive when it falls.

Sequence of Serine/threonine-protein kinase Nek6 (Homo sapiens) (Q9HC98 whole entry): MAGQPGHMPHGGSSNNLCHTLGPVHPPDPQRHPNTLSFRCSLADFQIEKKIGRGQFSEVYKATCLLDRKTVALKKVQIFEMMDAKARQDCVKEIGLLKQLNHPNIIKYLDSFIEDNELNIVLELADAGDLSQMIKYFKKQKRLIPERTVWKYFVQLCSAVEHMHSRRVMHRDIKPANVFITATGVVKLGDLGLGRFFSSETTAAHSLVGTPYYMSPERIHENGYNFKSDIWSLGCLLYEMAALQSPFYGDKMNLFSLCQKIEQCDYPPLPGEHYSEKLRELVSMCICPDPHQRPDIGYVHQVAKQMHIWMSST
Sequence of Casein kinase II subunit alpha (Homo sapiens) (P68400 whole entry, looked up): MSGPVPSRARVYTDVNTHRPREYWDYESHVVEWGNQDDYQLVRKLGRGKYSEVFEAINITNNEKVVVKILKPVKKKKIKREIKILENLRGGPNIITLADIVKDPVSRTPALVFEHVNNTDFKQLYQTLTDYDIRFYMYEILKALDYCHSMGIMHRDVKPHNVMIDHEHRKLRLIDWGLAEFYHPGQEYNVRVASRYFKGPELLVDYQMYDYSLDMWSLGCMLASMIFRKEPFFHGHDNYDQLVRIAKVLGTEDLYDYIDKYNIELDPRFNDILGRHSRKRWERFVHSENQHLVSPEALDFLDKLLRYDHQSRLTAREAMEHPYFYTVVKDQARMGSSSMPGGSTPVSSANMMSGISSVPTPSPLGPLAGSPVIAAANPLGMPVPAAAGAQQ
Sequence of Serine/threonine-protein kinase Nek7 (Homo sapiens) (Q8TDX7 whole entry, looked up): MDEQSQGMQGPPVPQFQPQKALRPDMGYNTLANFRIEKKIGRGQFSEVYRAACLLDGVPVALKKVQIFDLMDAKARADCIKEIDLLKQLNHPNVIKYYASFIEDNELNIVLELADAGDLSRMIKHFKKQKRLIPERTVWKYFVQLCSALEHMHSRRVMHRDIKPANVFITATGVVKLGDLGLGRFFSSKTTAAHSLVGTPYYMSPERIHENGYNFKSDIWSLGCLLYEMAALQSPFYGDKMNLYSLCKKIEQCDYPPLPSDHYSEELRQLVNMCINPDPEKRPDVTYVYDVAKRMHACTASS
Sequence of Sphingosine kinase 1 (Homo sapiens) (Q9NYA1 whole entry): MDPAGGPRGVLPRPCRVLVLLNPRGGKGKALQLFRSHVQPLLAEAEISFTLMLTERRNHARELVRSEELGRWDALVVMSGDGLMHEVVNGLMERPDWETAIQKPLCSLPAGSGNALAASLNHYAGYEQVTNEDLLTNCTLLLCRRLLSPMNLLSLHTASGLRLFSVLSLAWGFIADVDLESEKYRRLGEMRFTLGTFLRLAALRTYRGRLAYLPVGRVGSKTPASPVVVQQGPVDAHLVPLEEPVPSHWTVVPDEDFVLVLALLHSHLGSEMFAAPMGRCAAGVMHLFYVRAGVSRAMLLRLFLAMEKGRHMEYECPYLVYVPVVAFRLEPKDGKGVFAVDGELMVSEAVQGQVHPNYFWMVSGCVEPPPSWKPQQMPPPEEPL

As for `CCn1c(-c2nonc2N)nc2c(C#CC(C)(C)O)nc(OC[C@H](N)c3ccccc3)cc21`, the inhibition is 0.93% in assay [1]; -0.49% in assay [2]; 0% in [3]; 1.82% in assay [4]; 4.54% in assay [5]; 3.2% in assay [6]. Also, the inhibition in assay [7] is 2.58%; in assay [8] it was 1.71%; in [9] it was 4.92%; in [10] it was 8.21%; in assay [11], 37.9%; in assay [12] it was 2.39%. In addition, the inhibition in assay [13] was 2.81%; in assay [14], 2.31%; in assay [15] it was 4.1%; in assay [16], -0.95%; in assay [17] it was 1.56%; in assay [18] it was 1.87%. Further, the inhibition amounted to 3.72% in [19] and 6.95% in assay [20].
